According to PubChem BioAssay (NCI):
About 79,000 compounds went through this panel and 15% of them were active in at least one assay; those are over-represented in the sample as a whole. Unmarked numbers belong to inactive results. Active and inactive are the calls of the source. No stated cut-off is given here; in the data, active means growth inhibition above about 70%; inactive means the rest.

What was measured:
[1] = NCI Yeast Anticancer Drug Screen. Data for the rad50 strain (AID 155);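 further: 0% = growth of vehicle-only cultures of the same strain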; details: S. cerevisiae rad50 strain growth inhibition, stronger effect = higher value
In short: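 Cells are treated with compound, grown, and their growth is then scored against vehicle-only cultures of the same repair-deficient yeast strain.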

[2] = NCI Yeast Anticancer Drug Screen. Data for the mec2-1 strain (AID 157); details: S. cerevisiae mec2-1 strain, stronger effect = higher value
In short: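 Compounds were applied to mec2-1 yeast cells. Their growth was then compared with that of vehicle-treated cultures to give growth inhibition.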

[3] = NCI Yeast Anticancer Drug Screen. Data for the sgs1 mgt1 strain (AID 161);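 further: 0% = growth of cultures given vehicle only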; details: S. cerevisiae sgs1 mgt1 strain, stronger effect = higher value
In short: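 This yeast growth screen uses a strain with defined DNA-repair lesions; compound-treated growth is compared with vehicle-treated growth.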

[4] = NCI Yeast Anticancer Drug Screen. Data for the cln2 rad14 strain (AID 165);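 further: 0% = growth equal to vehicle treated cultures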; details: S. cerevisiae cln2 rad14 strain, stronger effect = higher value
In short: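 Strain: cln2 rad14 yeast, altered in cell cycle control and DNA damage repair. Read-out: growth inhibition vs vehicle.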

[5] = NCI Yeast Anticancer Drug Screen. Data for the bub3 strain (AID 167); details: S. cerevisiae bub3 mutant strain, stronger effect = higher value
In short: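 Part of a panel of yeast mutants defective in DNA damage repair or cell cycle regulation. Each strain is grown with compound, and inhibition is calculated relative to solvent-treated cultures.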

[6] = NCI Yeast Anticancer Drug Screen. Data for the mlh1 rad18 strain (AID 175); details: S. cerevisiae mlh1 rad18 strain growth inhibition, stronger effect = higher value
In short: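 A repair-deficient yeast strain is exposed to test compound, and growth is scored relative to vehicle-treated controls.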

[7] = at 5.0 µM (retest, dose inferred, filed as 0.5)
[8] = at 50.0 µM (retest, dose inferred, filed as 5.0)

Row | SMILES | growth inhibition [1, 7] | growth inhibition [1, 8] | growth inhibition ([1]; at 50.0 µM) | growth inhibition [2, 7] | growth inhibition [2, 8] | growth inhibition ([2]; at 50.0 µM) | growth inhibition [3, 7] | growth inhibition [3, 8] | growth inhibition ([3]; at 50.0 µM) | growth inhibition [4, 7] | growth inhibition [4, 8] | growth inhibition ([4]; at 50.0 µM) | growth inhibition [5, 7] | growth inhibition [5, 8] | growth inhibition ([5]; at 50.0 µM) | growth inhibition [6, 7] | growth inhibition [6, 8] | growth inhibition ([6]; at 50.0 µM)
1 | CC(=O)c1c(O)c2cccc3c2n(c1=O)CCC3 | 26% | 99% (active) | 97.2% (active) | -13% | 99% (active) | 91.6% (active) | 4% | 98% (active) | 94.9% (active) | 3% | 98% (active) | 71.3% (active) | -2% | 99% (active) | 84.4% (active) | 11% | 98% (active) | 95.3% (active)
2 | Nc1nc(SCc2ccccc2)c2ncn(CCCl)c2n1 | -3% | 0% | 1.4% | -4% | 2% | 15.3% | -9% | 1% | 17.6% | -4% | -1% | 70.3% (active) | -2% | -7% | -2.15% | -2% | 3% | 20.9%
3 | Cc1cc(NS(=O)(=O)c2ccc(NCc3c4ccccc4nc4cc(Cl)ccc34)cc2)no1 | 26% | 97% (active) | 98.2% (active) | 22% | 99% (active) | 98.5% (active) | 27% | 99% (active) | 98.5% (active) | 6% | 97% (active) | 97.3% (active) | 25% | 99% (active) | 96.2% (active) | 9% | 97% (active) | 98.2% (active)
4 | O=C1c2cc([N+](=O)[O-])cc3cc([N+](=O)[O-])cc(c23)C(=O)N1CCNCCN1C(=O)c2cc([N+](=O)[O-])cc3cc([N+](=O)[O-])cc(c23)C1=O | 86% (active) | 92% (active) | 81.2% (active) | 42% | 89% (active) | 89.2% (active) | 64% | 94% (active) | 42.4% | 62% | 90% (active) | 70.3% (active) | 61% | 92% (active) | 92.3% (active) | 56% | 92% (active) | 76.3% (active)
5 | COc1cccc2c1N[S@](=O)S2 | -12% | 95% (active) | 86.9% (active) | -12% | 94% (active) | 90.2% (active) | 1% | 68% | 77.9% (active) | -2% | 33% | 30% | 1% | 95% (active) | 95.5% (active) | -11% | 77% (active) | 69.9%
6 | COc1ccc2c(c1)C(O)=C(CC=C(C)C)C(=O)C2=O | -2% | 16% | 26.8% | 22% | 46% | 35% | 27% | 61% | 20.2% | 7% | 1% | 46.3% | 8% | 23% | 4.1% | 35% | 79% (active) | 41.4%
7 | CCCCCOC(=O)c1ccc(O)cc1 | -3% | 98% (active) | -3.65% | 7% | 100% (active) | 36% | 2% | 99% (active) | 51.2% | -9% | 97% (active) | 13.1% | 32% | 99% (active) | 88.9% (active) | 3% | 99% (active) | 15.4%
8 | CC1CCCC(C(c2c[nH]c3ccccc23)c2c[nH]c3ccccc23)C1=O (centres undefined) | 1% | 98% (active) | 96.8% (active) | 1% | 98% (active) | 58.6% | 3% | 97% (active) | 79.7% (active) | 0% | 98% (active) | 76.3% (active) | -11% | 96% (active) | 46% | -5% | 98% (active) | 97.2% (active)
9 | O=C1CNC(=O)c2cc(Cl)ccc2N1 | 46% | 45% | -8.75% | 25% | 32% | -26.1% | 34% | 44% | 8.6% | 28% | 29% | 13.9% | 34% | 67% | 40.1% | 44% | 42% | -2.1%
10 | Cc1ccc(/C=N/NC(N)=S)cc1C | -6% | 18% | 45.1% | -4% | 3% | 10.8% | -5% | 9% | 61.7% | -12% | -13% | -11.1% | -4% | -2% | 34.8% | -6% | 7% | 65.6%
11 | NC(=O)C1CCCN1C(=O)C1CCCN(Cc2ccc(CN3CCCC(C(=O)N4CCCC4C(N)=O)C3)cc2)C1 (centres undefined) | -1% | -5% | 91.5% (active) | 8% | 1% | 74.2% (active) | -10% | -11% | 74.4% (active) | -13% | 11% | 74.7% (active) | 16% | 13% | 78.8% (active) | -10% | -12% | 78.3% (active)
12 | COC1=Nc2ccccc2/C=C\c2ccccc21 | -136% | -77% | 78.5% (active) | -50% | -57% | 82.2% (active) | -67% | -53% | 67.7% | -49% | -60% | 25.2% | -62% | -85% | 43.7% | -124% | -118% | 69.5%
13 | NCCOB1c2ccccc2Cc2ccccc21 | 2% | 98% (active) | 45.6% | 6% | 99% (active) | 98.7% (active) | -3% | 99% (active) | -3.8% | -2% | 99% (active) | 99% (active) | 1% | 98% (active) | 99.1% (active) | 0% | 99% (active) | 99% (active)
14 | CC(C)(C)c1ccc(C(C)(C)C)cc1 | 1% | 3% | -10.7% | -5% | -4% | 6.55% | 1% | -9% | -20.4% | 4% | -7% | 50.8% | 5% | 13% | 3% | -2% | 1% | 1.55%
15 | N#Cc1cccc(C[P+](c2ccccc2)(c2ccccc2)c2ccccc2)c1 | 14% | 45% | 78.3% (active) | -1% | 22% | 46% | 3% | 38% | 75.8% (active) | 8% | 6% | 42.9% | 4% | 32% | 45.8% | 7% | 30% | 56.8%
16 | Cc1ccccc1C(CC(=O)O)C(C)c1ccccc1 (centres undefined) | 14% | 53% | 20.5% | 18% | 53% | 88.8% (active) | 9% | 66% | 77.9% (active) | 13% | 60% | 73.2% (active) | 32% | 80% (active) | 97.2% (active) | 12% | 45% | 86.2% (active)
17 | CC(NC(=O)OC(C)(C)C)C(=O)NC(Cc1ccccc1)C(=O)NCC(=O)Oc1c(Cl)c(Cl)c(Cl)c(Cl)c1Cl (centres undefined) | 30% | 66% | 65.4% | 27% | 45% | 71.5% (active) | 41% | 72% (active) | 77% (active) | 27% | 55% | 46.5% | 35% | 61% | 56.5% | 68% | 79% (active) | 73.4% (active)
18 | C[n+]1c2ccccc2cc2[nH]c3ccccc3c21 | 84% (active) | 93% (active) | 74% (active) | 86% (active) | 96% (active) | 78.6% (active) | 89% (active) | 98% (active) | 79.7% (active) | 63% | 75% (active) | 64.8% | 84% (active) | 84% (active) | 72.7% (active) | 90% (active) | 97% (active) | 77.3% (active)
